The results in this text go back to PubChem BioAssay (Tox21).

Test [1] concerns thyroid hormone receptor (rat, GH3 cells). The test is described as follows: qHTS assay to identify small molecule agonists of the thyroid receptor (TR) signaling pathway (AID 743066; calls by dose curve). Background: qHTS replaces the single test concentration by a dilution series.
Test [2] addresses Estrogen receptor (Homo sapiens) (UniProt P03372). Briefly: qHTS assay to identify small molecule antagonists of the estrogen receptor alpha (ER-alpha) signaling pathway (AID 743069; active means well fitted curve in the direction sought with a large enough effect in the signal ratio in the repeat runs, not every such curve was filed as active; the % refers to the signal ratio). In short, it runs like this:
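Estradiol-stimulated ER-alpha-UAS-bla HEK293 cells, 18 hr compound exposure at 37C. LiveBLAzer B/G substrate, 2 hr RT, fluorescence read.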

The nature of test [3]: qHTS assay to identify small molecule antagonists of the estrogen receptor alpha (ER-alpha) signaling pathway - cell viability counter screen (AID 743074; calls by dose curve;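 further: HEK293 cells carrying ER-alpha-UAS-bla reporter stimulated with 17beta-estradiol; nearly all actives have a fitted effect of over 45% in size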).
In test [4] the target is Estrogen receptor (Homo sapiens) (UniProt P03372). Briefly: qHTS assay to identify small molecule agonists of the estrogen receptor alpha (ER-alpha) signaling pathway (AID 743075; calls by dose curve;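 further: HEK293 GripTite cells with ER-alpha and UAS-driven beta-lactamase reporter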).
Estrogen receptor (Homo sapiens), sequence (P03372 whole entry, looked up): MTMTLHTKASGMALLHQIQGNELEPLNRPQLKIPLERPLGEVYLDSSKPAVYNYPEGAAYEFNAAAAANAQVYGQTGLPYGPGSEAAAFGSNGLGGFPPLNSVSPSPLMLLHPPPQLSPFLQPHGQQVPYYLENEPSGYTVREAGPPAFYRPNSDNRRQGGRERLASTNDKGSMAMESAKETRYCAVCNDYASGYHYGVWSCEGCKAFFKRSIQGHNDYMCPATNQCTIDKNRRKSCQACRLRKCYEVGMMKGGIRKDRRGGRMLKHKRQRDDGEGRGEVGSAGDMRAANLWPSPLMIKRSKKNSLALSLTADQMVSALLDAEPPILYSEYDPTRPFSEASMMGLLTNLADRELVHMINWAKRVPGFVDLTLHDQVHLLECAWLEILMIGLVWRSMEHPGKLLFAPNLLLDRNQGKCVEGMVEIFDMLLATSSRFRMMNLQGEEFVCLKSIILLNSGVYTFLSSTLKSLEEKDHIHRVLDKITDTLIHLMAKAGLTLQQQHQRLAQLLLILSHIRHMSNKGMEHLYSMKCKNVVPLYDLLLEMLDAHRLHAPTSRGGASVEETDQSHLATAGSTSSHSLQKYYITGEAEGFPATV
The target is the same in test [5]. The test is described as follows: qHTS assay to identify small molecule agonists of the estrogen receptor alpha (ER-alpha) signaling pathway using the BG1 cell line (AID 743079). Further: nearly all actives have a fitted effect of over 20% in size.
Test [6] in a line: qHTS assay to identify small molecule antagonists of the estrogen receptor alpha (ER-alpha) signaling pathway using the BG1 cell line (AID 743080; calls by dose curve;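 further: BG1 cells stimulated with 17beta-estradiol alongside compound; series mostly up to about 70 µM; nearly all actives have a fitted effect of over 25% in size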). In short, it runs like this:
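Luciferase inhibition measured with ONE-Glo after 30 min at RT in BG1Luc4E2 cells given test compounds and 17beta-estradiol for 21.5 h at 37 C; CellTiter-Fluor viability read in the same wells beforehand.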

Test [7] is described as follows: qHTS assay to identify small molecule antagonists of the estrogen receptor alpha (ER-alpha) signaling pathway using the BG1 cell line - cell viability counter screen (AID 743081).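 Further: compound given together with 17beta-estradiol as the ER stimulus; series mostly up to about 70 µM; nearly all actives have a fitted effect of over 45% in size.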
A further test addresses Aromatase (Homo sapiens) (UniProt P11511). Briefly: qHTS assay to identify aromatase inhibitors (AID 743083). Further: series mostly up to about 70 µM; nearly all actives have a fitted effect of over 55% in size.
Test [8] in a line: qHTS assay to identify aromatase inhibitors - cell viability counter screen (AID 743084).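 Further: cells stimulated with testosterone during compound exposure; nearly all actives have a fitted effect of over 55% in size.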
Test [9] addresses Aryl hydrocarbon receptor (Homo sapiens) (UniProt P35869). The test is described as follows: qHTS assay to identify small molecule that activate the aryl hydrocarbon receptor (AhR) signaling pathway (AID 743085). Further: nearly all actives have a fitted effect of over 15% in size. Further: potency means the concentration at half of the fitted maximal effect.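 On activation: HG2L7.5c1 human HepG2 liver cells with stably integrated DRE-driven firefly reporter; series mostly up to about 70 µM.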 In short, it runs like this: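 Reporter assay in engineered HepG2 line HG2L7.5c1, whose plasmid carries twenty dioxin responsive elements upstream of firefly luciferase. Treatment lasted 24 h at 37C; ONE-Glo luminescence gauged induction.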

A short description of test [10]: qHTS assay to identify small molecule that activate the aryl hydrocarbon receptor (AhR) signaling pathway - cell viability counter screen (AID 743086).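 Further: HepG2 liver cells carrying the AhR DRE luciferase reporter; series mostly up to about 70 µM; nearly all actives have a fitted effect of over 45% in size.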 In short, it runs like this:
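HepG2-AhR-luc (HG2L7.5c1) cells, 4000/well, were preincubated 5 h at 37C, exposed to compound in qHTS format for 24 hr at 37C, then given CellTiter-Fluor for 30 min; viability was read as fluorescence in the reporter wells.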

Test [11] has as its target Peroxisome proliferator-activated receptor gamma (Homo sapiens) (UniProt P37231). Briefly: qHTS assay to identify small molecule agonists of the peroxisome proliferator-activated receptor gamma (PPARg) signaling pathway (AID 743094; active means well fitted activation curve with a large enough effect in the signal ratio in the repeat runs, not every such curve was filed as active; the % refers to the signal ratio). In short, it runs like this:
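Quantitative HTS agonist mode: stable HEK293H line with UAS-beta-lactamase reporter under PPARg control, 17 h compound exposure at 37C, fluorescence after 1 h FRET substrate loading at room temperature.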

The target is the same in test [12]. Briefly: qHTS assay to identify small molecule antagonists of the peroxisome proliferator-activated receptor gamma (PPARg) signaling pathway (AID 743191; calls by dose curve; further: series mostly up to about 63 µM; nearly all actives have a fitted effect of over 30% in size). In short, it runs like this: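 GeneBLAzer PPARg UAS-bla HEK293H cells carrying a UAS-driven beta-lactamase reporter were plated at 3000 cells/well, preincubated 5 h at 37C, then given compound for 17 h at 37C; LiveBLAzer B/G FRET substrate was read after 1 h at room temperature.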

Test [13] is described as follows: qHTS assay to identify small molecule antagonists of the peroxisome proliferator-activated receptor gamma (PPARg) signaling pathway - cell viability counter screen (AID 743194). Further: nearly all actives have a fitted effect of over 55% in size. In short, it runs like this:
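PPARg-UAS-bla HEK293H cells were plated, rested 5 h at 37 C, then treated with compounds plus rosiglitazone (50 nM final) for 17 h at 37 C; viability was then read by CellTiter-Glo luminescence after 30 min at room temperature.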

Test [14] in a line: qHTS assay for small molecule agonists of the antioxidant response element (ARE) signaling pathway (AID 743202; active means well fitted activation curve with a large enough effect in the signal ratio in the repeat runs, not every such curve was filed as active; the % refers to the signal ratio). In short, it runs like this: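 Compounds delivered in DMSO to ARE-bla HepG2 cells (2,000 cells/well, pre-incubated 5 h) and left 16 h at 37 C. LiveBLAzer B/G FRET substrate then added for 2 h at RT before fluorescence reading.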
Test [15] in a line: qHTS assay for small molecule agonists of the antioxidant response element (ARE) signaling pathway - cell viability counter screen (AID 743203; calls by dose curve; further: nearly all actives have a fitted effect of over 55% in size). In short, it runs like this:
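Seeded at 2,000 cells/well, ARE-bla HepG2 cells were incubated 5 hrs before compound addition. After 16 hrs of treatment at 37C with 5% CO2, CellTiter-Glo reagent was added and luminescence read 30 min later.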

Test [16] is described as follows: qHTS assay for small molecule activators of the heat shock response signaling pathway - cell viability counter screen (AID 743209). Further: nearly all actives have a fitted effect of over 50% in size. In short, it runs like this: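 First, HSE-bla HeLa cells were seeded at 1500 cells/well and kept overnight at 37 C. Next, compounds were pinned in and incubated 5 h. After the FRET substrate step, CellTiter-Glo was added and luminescence read 30 min later.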

Test [17] is described as follows: qHTS assay for small molecule activators of the heat shock response signaling pathway (AID 743210; active means well fitted activation curve with a large enough effect in the signal ratio in the repeat runs, with a control signal flat, not every such curve was filed as active; the % refers to the signal ratio;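 further: HeLa cells with beta-lactamase reporter driven by heat shock elements; series mostly up to about 63 µM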). In short, it runs like this: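 Reporter gene assay: HeLa cells stably bearing an HSE-bla construct, compound treatment 5 h at 37 C, LiveBLAzer substrate 2.5 h at RT, fluorescence intensity.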
The nature of test [18]: qHTS assay to identify small molecule agonists of the peroxisome proliferator-activated receptor delta (PPARd) signaling pathway - cell viability counter screen (AID 743211). Further: nearly all actives have a fitted effect of over 55% in size. In short, it runs like this:
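Multiplexed format: after the 2 h room-temperature LiveBLAzer B/G FRET step, CellTiter-Glo was added to the same wells. Luminescence after 30 min gave cell viability; compound exposure was 17 h at 37C.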

Test [19] can be described thus: qHTS assay to identify small molecule antagonists of the thyroid receptor (TR) signaling pathway (AID 743065). In short, it runs like this:
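GH3.TRE-Luc rat pituitary cells carrying two TR response elements driving luciferase were plated for 4 h, given compound plus 1 nM T3 (final), and incubated 23.5 h at 37 C. ONE-Glo luminescence measured reporter inhibition; CellTiter-Fluor fluorescence tracked cytotoxicity.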

The structures appear in SMILES notation. Results filed as inconclusive are left out. Unmarked numbers belong to inactive results. The source made the active and inactive calls. Unless noted, the call rests on the fitted dose curve; in most records, active means well fitted curve in the direction sought with a large enough effect in the repeat runs; inconclusive means weak or mixed curves; inactive means no such curve, though single readings can be large; an effect the other way counts as inactive or inconclusive.
On the % scale 0 is the no-effect control and ±100 the full control effect.

Aromatase (Homo sapiens), sequence (P11511 whole entry, looked up): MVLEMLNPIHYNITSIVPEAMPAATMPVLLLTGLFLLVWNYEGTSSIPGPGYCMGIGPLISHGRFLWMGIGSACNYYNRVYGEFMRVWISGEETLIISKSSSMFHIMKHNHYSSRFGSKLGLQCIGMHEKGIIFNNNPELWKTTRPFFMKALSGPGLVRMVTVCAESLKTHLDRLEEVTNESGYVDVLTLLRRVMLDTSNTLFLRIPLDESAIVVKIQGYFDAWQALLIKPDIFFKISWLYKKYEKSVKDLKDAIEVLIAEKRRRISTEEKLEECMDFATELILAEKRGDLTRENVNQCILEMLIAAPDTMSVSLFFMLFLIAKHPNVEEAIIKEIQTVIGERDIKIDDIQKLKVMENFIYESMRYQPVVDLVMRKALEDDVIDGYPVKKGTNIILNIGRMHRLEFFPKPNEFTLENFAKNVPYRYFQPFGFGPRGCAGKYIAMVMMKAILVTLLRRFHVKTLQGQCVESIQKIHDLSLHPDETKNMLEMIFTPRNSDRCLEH
Peroxisome proliferator-activated receptor gamma (Homo sapiens), sequence (P37231 whole entry, looked up): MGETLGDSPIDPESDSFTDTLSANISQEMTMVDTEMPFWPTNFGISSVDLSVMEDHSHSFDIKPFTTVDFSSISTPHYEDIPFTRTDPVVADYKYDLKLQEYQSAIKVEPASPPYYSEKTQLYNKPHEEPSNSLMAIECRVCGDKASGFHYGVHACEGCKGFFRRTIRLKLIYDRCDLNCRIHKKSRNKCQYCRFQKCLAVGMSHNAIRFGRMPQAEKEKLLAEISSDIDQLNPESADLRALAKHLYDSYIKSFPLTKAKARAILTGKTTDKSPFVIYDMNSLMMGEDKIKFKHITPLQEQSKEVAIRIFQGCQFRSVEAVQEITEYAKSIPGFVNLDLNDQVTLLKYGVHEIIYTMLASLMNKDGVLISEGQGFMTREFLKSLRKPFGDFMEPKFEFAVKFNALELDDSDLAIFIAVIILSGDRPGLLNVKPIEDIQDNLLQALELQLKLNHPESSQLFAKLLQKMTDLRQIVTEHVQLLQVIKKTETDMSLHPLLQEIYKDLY
Aryl hydrocarbon receptor (Homo sapiens), sequence (P35869 whole entry, looked up): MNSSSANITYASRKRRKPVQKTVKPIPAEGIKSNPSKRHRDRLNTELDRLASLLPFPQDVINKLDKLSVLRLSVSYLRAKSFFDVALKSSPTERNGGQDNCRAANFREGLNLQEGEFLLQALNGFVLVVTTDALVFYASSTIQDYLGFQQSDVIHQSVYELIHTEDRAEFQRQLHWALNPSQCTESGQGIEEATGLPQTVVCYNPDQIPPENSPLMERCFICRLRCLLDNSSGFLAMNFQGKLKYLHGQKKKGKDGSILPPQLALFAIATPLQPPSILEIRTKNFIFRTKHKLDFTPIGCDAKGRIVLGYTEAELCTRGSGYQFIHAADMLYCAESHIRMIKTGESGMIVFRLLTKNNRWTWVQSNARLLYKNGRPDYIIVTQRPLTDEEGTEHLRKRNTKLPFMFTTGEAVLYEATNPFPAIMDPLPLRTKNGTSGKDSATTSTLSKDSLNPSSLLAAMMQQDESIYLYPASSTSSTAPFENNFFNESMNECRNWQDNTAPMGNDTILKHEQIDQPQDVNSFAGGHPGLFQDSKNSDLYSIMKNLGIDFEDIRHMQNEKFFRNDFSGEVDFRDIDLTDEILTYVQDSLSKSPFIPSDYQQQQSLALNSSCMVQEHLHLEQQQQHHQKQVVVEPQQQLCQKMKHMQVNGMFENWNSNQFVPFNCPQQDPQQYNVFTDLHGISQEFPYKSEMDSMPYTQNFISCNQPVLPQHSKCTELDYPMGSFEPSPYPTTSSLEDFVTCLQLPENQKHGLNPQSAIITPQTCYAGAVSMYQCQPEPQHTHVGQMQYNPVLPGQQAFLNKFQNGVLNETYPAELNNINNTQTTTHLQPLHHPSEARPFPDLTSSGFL

With `CCCCc1ccc2c(n1)[C@@H](c1ccc(OC)cc1C[C@H](C)C(=O)O)[C@H](C(=O)O)[C@H]2c1ccc2c(c1)OCO2`, the call (in test [1]; in [7]; with Aromatase (Homo sapiens); in test [13]; in test [15]; in [16]) was inactive. The result in test [17] and in [18] was inactive. Besides, the Potency entry in test [2], in test [3], in [4], in test [5], in test [6] and in test [8] was “inactive” throughout. The Potency entry in test [9], in [10], in test [11], in [12] and in test [14] was “inactive” in each case.

Take `N[C@@H](CCC(=O)O)C(=O)O`: the call (in [1]; in test [7]; with Aromatase (Homo sapiens); in [13]; in test [15]; in test [16]) was inactive. In addition, the outcome in test [18] was inactive. Moreover, the Potency result in [2], in [3], in [4], in test [5], in test [6] and in test [8] was “inactive” in each case. In addition, the Potency entry in [9], in test [10], in test [12] and in test [14] was “inactive” in each case.

Regarding `C=CC(C)(CCC=C(C)C)OC(=O)CC` (stereo unspecified), the molecule was classed as inactive (in test [1]; in test [7]; in the test with Aromatase (Homo sapiens); in test [13]; in test [15]; in test [16]). Moreover, the result in test [17] and in test [18] was inactive. Also, the Potency result in [2], in [3], in test [4], in test [5], in test [6] and in test [8] was “inactive” throughout. The Potency result in test [9], in test [10], in [11] and in [14] was “inactive” throughout.

With `CC1=C(C/C=C(\C)CCC[C@H](C)CCC[C@H](C)CCCC(C)C)C(=O)c2ccccc2C1=O`, the Potency entry in test [19], in test [8], in [10] and in test [14] was “inactive” in each case. In addition, the molecule was classed as inactive (in [1]; in test [7]; with Aromatase (Homo sapiens); in test [13]; in [16]; in [17]). The outcome in test [18] was inactive. Also, the Potency in [9] is 26.6 µM (active).

Turning to `CCCCN(CCC(=O)OCC)C(C)=O`, the call (in test [1]; in test [7]; with Aromatase (Homo sapiens); in [13]; in test [15]; in test [16]) was inactive. For the same molecule, the molecule was classed as inactive in test [17] and in test [18]. Further, the Potency result in test [2], in test [3], in test [4], in test [5], in test [6] and in test [8] was “inactive” in each case. The Potency result in [9], in test [10], in test [11], in test [12] and in [14] was “inactive” in each case.

With `Clc1cc(Cl)c(Cl)nc1Cl`, the Potency result in test [19], in test [10], in test [11], in test [12] and in [14] was “inactive” throughout. Further, the call (in [1]; in test [7]; with Aromatase (Homo sapiens); in test [13]; in test [15]; in test [16]) was inactive. The outcome in [17] and in test [18] was inactive.

With `CCCCCCCCCCOc1cc2c(=O)c(C(=O)OCC)c[nH]c2cc1OCC`, the molecule was classed as inactive (in [1]; in test [7]; in the test with Aromatase (Homo sapiens)). Moreover, the Potency result in test [2], in [3], in [4], in test [5], in test [6] and in test [8] was “inactive” throughout. The Potency entry in test [9], in [10] and in test [11] was “inactive” in each case. For the same molecule, the results for the activity change, negative = cytotoxicity in test [13], in test [16] and in test [18] were 22.1% [at 5.95 µM], 1.04% [at 5.95 µM] and 8.81% [at 5.95 µM], respectively. The figures for the activation in [14] and in test [17] were -0.445% [at 8.36 µM] and -0.938% [at 5.95 µM], respectively. The viability change, negative = cytotoxic in test [15] is -3.47% [at 8.36 µM].

As for `CC(C#N)(CCC(=O)O)N=NC(C)(C#N)CCC(=O)O` (stereo unspecified), the Potency result in test [19], in test [3], in [8], in test [9], in test [10] and in test [11] was “inactive” in each case. Further, the Potency entry in test [12] and in test [14] was “inactive” each time. For the same molecule, the result (in test [7]; with Aromatase (Homo sapiens); in test [13]; in test [15]; in test [16]; in [17]) was inactive. In test [18], the molecule was called inactive.
